High-throughput results as filed in PubChem.
Only some compounds are listed: those with a hit (about 17% of all), similar ones and a draw of the others.
TGFb SMAD3 inh = TGF-b pathway inhibition; HepG2 CAGA-GFP TGF-b/SMAD3 reporter, GFP fluorescence, 18 h; TGF-beta stimulated, 500 pg/mL final; Potency, µM (series often up to 46.1 µM), without a hit: top-dose activity, negative = inhibition, most hits filed as inhibitors; hit rate 1.2% among 410,000; AID 588855; further: on the % scale 0 is the no-effect control and ±100 the full control effect; nearly all actives have a fitted effect of over 65% in size
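HEPG2 CAGA-GFP cells (1000/well, DMEM with 1% FBS) were pre-incubated 2 h at 37 degrees C, given compound by pin tool, then stimulated with TGF-beta at 500 pg/mL final for 18 h before per-cell GFP fluorescence imaging.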
TDP1 cell noCPT = qHTS for Inhibitors of human tyrosyl-DNA phosphodiesterase 1 (TDP1): qHTS in cells in absence of CPT. Potency, µM (doses to about 46.2 µM), for the others: at the top dose activity change, negative = growth inhibition, usual class: inhibitors. DT40 Tdp1-/- hTDP1 cells, no CPT, ATP luminescence, 48 h. AID 686978, 2013. hit rate 15% among 420,000; further: on the % scale 0 is the no-effect control and ±100 the full control effect; nearly all actives have a fitted effect of over 55% in size
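Camptothecin absent (DMSO only). Human TDP1-complemented DT40 knockout cells, 400 cells/well, 37 °C for minimum 48 hr; ATP measured via CellTiter-Glo, 30 min dark incubation, luminescence.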
HepG2 viability = kills HepG2 cells in TGF-b inhibitor counter-screen | HepG2 CAGA-GFP viability, ATP luminescence, 18 h | Potency, µM (series often up to 46.1 µM), for the others: at the highest dose activity change, negative = cytotoxicity, hits mostly cytotoxic | hit rate 0.76% among 410,000 | AID 588856
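HepG2 CAGA-GFP cells (1000/well, DMEM with 1% FBS) received compound, then TGF-beta at 500 pg/mL final, and were incubated 18 hours at 37 degrees C. Viability was read by CellTiter-Glo luminescence. Media-only wells were set as complete cell-killing and DMSO as no toxicity.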
ATXN2 expr inh = inhibitors of ATXN2 expression. HEK-293 ATXN2-luciferase reporter, luminescence, 24 h. Potency, µM (top dose mostly 57 µM), inactives show top-dose activity change, negative = inhibition, actives largely listed as inhibitors. hit rate 0.72% among 360,000. AID 1745845; further: on the % scale 0 is the no-effect control and ±100 the full control effect; nearly all actives have a fitted effect of over 55% in size
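qHTS (up to 57 uM final) was run with 24 h compound exposure of reporter cells at 37 °C. Each well was multiplexed: SteadyGlo luminescence measured ATXN2-luciferase expression after a fluorogenic Gly-Phe-AFC viability readout (25 uM final).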
ATXN viability = cell viability loss in ATXN counter-screen. Potency, µM (titrated, usually from 56.7 µM), hits mostly cytotoxic. S2 cells (HEK-293 line with an ATXN2-luciferase reporter) viability, CellTiter-Fluor protease fluorescence, 24 h. hit rate 0.49% among 400,000. AID 651635; further: nearly all actives have a fitted effect of over 40% in size
TDP1 cell CPT = DT40-hTDP1 cell growth loss with CPT; chicken DT40 Tdp1-/-;hTDP1 cells + 20 nM CPT, ATP luminescence, 48 h; Potency, µM (highest dose often 46.2 µM), inactives show at the top dose activity change, negative = growth inhibition, usual class: inhibitors; hit rate 12% among 420,000; AID 686979; further: on the % scale 0 is the no-effect control and ±100 the full control effect; nearly all actives have a fitted effect of over 55% in size
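Chicken DT40 Tdp1-/- cells stably complemented with human TDP1 were seeded at 400 cells/well in medium containing 20 nM camptothecin, exposed to pin-transferred compounds, and grown at 37 °C for at least 48 hr. Viability was read as ATP luminescence.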
An asterisk follows results filed as active; i = inactive; ? = inconclusive; · = no result shown; [ ] = remark or other dose. The call rests on the fitted dose curve; in most records, active means well fitted curve in the direction sought with a large enough effect; inconclusive means small, poorly fitted or top-dose-only effect, or another doubt; inactive means no such curve, though single readings can be large; an effect the other way counts as inactive or inconclusive. Potency means the concentration at half of the fitted maximal effect.

SMILES	TGFb SMAD3 inh	TDP1 cell noCPT	HepG2 viability	ATXN2 expr inh	ATXN viability	TDP1 cell CPT
Cc1ncc2c(c1CNS(=O)(=O)c1cccs1)CCN(C(=O)/C=C/c1ccc(F)cc1F)C2	·	?	·	·	i	1.6%[9.04 µM]
CC1CCN(C(=O)CCc2ccc(S(=O)(=O)NC(C)C)cc2)CC1	0.5%	-12.6%	-13.2%	-4.7%	i	-14.2%
Cc1ccc(S(=O)(=O)N2C[C@H]3C(=O)C[C@@H](c4cccs4)N(S(=O)(=O)c4ccc(C)cc4)[C@H]3C[C@H]2c2ccccc2)cc1	2.3%	?	-0.6%	10.2%	i	-21.9%
COc1cccc(C(=O)Nc2cccc(-c3ccc(N4CCOCC4)nn3)c2)c1	-22.5%	?	5.3%	9.0%	i	-17.5%
CC1(C)Cc2c(C#N)c(SCC(=O)c3ccccc3)nc(N3CCOCC3)c2CS1	0.0%	16.4µM*	-26.7%	-1.0%	i	?
N#C/C(C(N)=O)=C1/SC=C(c2ccccc2)N1c1ccccc1	12.6%	18.4µM*	5.2%	-14.3%	i	?
Cc1cc(Nc2cccc(Cl)c2)nc2ccc(NC(=O)Cc3cccc(C(F)(F)F)c3)cc12	?	7.31µM*	-59.2%	?	i	9.2µM*
COc1ccc(-n2ncc3c(NCCC4=CCCCC4)ncnc32)cc1	-0.5%	?	0.6%	6.2%	i	16.4µM*
COCC(=O)Nc1cc(C(=O)N2CCCCC2c2nccs2)c2c(c1)nc(-c1ccncc1)n2C (centres undefined)	·	-5.9%	·	·	i	-4.9%
O=C(CCc1nnc(COc2ccccc2)o1)NC1(c2ccccc2)CC1	-3.2%	0.9%	9.9%	·	i	-1.4%
COC(=O)c1cc(C)nc(Nc2nc(C(N)Cc3ccc(F)cc3)cs2)n1 (centres undefined)	?	-25.0%	-39.1%	0.5%	i	?
O=C(NC(=S)NCCC1=CCCCC1)c1ccccc1Br	?	16.4µM*	-16.9%	62.6%	i	?
C[C@@H](c1ccccc1)N1C[C@@H](COCc2ccccc2)Oc2cc(N3CC[C@@H](N(C)C)C3)ccc2S1(=O)=O	·	14.6µM*	·	28.2µM*	20µM*	?
CNC[C@@H]1Oc2cc(Br)ccc2S(=O)(=O)N([C@@H](C)CO)C[C@@H]1C	8.3%	0.3%	-1.3%	11.0%	?	-15.8%
COc1cc(/C=N/NC(=O)c2cn(-c3cccc(C)n3)cn2)ccc1O	-2.5%	?	8.0%	-31.7%	i	?
CC(=NO)C1(C)CC=CCC1CO (centres undefined)	-7.8%	?	-22.2%	·	i	-2.3%
Cc1ccc(S(=O)(=O)N2CCN(C(=O)c3c(-c4ccccc4)noc3C)CC2)c(C)c1	10.9%	?	-4.2%	-14.9%	i	18.4µM*
OC1(c2ccc(Cl)cc2)CCN(Cc2cn[nH]c2-c2ccccc2)CC1	?	14.6µM*	-28.9%	-35.8%	i	16.4µM*
COCc1nnc(NC(=O)c2c(-c3c(Cl)cccc3Cl)noc2C)s1	1.9%	?	-21.8%	-3.8%	?	13µM*
COc1ccc(CCNCc2c(C(=O)O)c(C)n(Cc3c(F)cccc3Cl)c2C)cc1OC	19.3%	-3.6%	-26.8%	4.9%	i	-7.2%
Cc1ccc(-c2nnn(CC(=O)N(CCN3CCOCC3)C(C(=O)NC3CCCC3)c3ccncc3)n2)o1 (centres undefined)	3.4%	6.8%	2.1%	0.5%	i	-4.8%
CCOC(=O)c1c(NC(=O)c2ccc(Br)cc2)sc2c1CCCC2	-1.3%	-16.9%	-0.3%	-0.3%	i	13.2%
CCOc1ccc(CCNC(=O)Cn2cccc2C(=O)c2ccccc2C)cc1OCC	-13.6%	?	-0.5%	-7.7%	?	?
O=C(Nc1ccncc1)Nc1cccc(C(F)(F)F)c1	-14.1%	14.6µM*	-23.1%	-20.1%	i	?
Nc1ccc(O)cc1C(=O)OCC(=O)c1ccc(C2CCCCC2)cc1	-28.1%	20.6µM*	-56.9%	?	?	?
SMILES	TGFb SMAD3 inh	TDP1 cell noCPT	HepG2 viability	ATXN2 expr inh	ATXN viability	TDP1 cell CPT
CC(C)C(C)NC(=O)CN1C(=O)NC(c2ccccc2)(c2ccccc2)C1=O (centres undefined)	2.5%	0.4%	11.0%	-23.4%	?	8.2%
CCN(CC)C(=O)C1=C(C)N(Cc2ccc(C(C)(C)C)cc2)C(=O)C(CC(=O)NCCCCc2ccccc2)C1 (centres undefined)	14.1µM*	?	-57.8%	?	·	-103.1%
COc1ccc(S(=O)(=O)NCc2ccccn2)cc1Br	12.0%	-2.0%	-5.0%	5.1%	i	-10.2%
CCN1CCN(c2nc3ccccc3nc2NS(=O)(=O)c2ccc(NC(C)=O)cc2)CC1	17.4%	-1.9%	2.0%	·	i	0.8%
COc1ccccc1CNC(=O)c1ccc2c(c1)nnn2C1CCCC1	11.4%	16.4µM*	-21.6%	13.9%	i	18.4µM*
COc1ccc(Cl)cc1C(=O)Nc1sc2c(c1C(=O)OC(C)C)CCCC2	22.9%	-7.9%	-2.7%	2.7%	i	-11.4%
O=C(CCCCC(=O)NN=Cc1ccccc1O)NN=Cc1ccccc1O	-0.4%	5.8µM*	-1.7%	?	i	5.8µM*
Cc1ccc(S(=O)(=O)N2CCc3ccccc3C2CN2C(=O)c3ccccc3C2=O)cc1 (centres undefined)	-0.2%	11.2µM*	-21.8%	0.4%	i	22.4µM*
COc1ccc(-c2cc(C(=O)NCCc3ccccc3)c3cc(C(C)C)ccc3n2)cc1	-8.4%	?	-21.9%	20.7%	i	?
O=C(Cn1c(=O)n(-c2ccccc2)c(=O)c2ccc(C(=O)NCc3ccc4c(c3)OCO4)cc21)Nc1ccc(F)cc1	6.3%	-27.4%	-3.1%	13.5%	i	-22.8%
CCOc1cc(NC2CS(=O)(=O)CC2O)c(OCC)cc1NC(=O)c1ccccc1 (centres undefined)	-22.5%	?	-29.0%	3.0%	i	?
COc1ccccc1/C=C/C(=O)/C=C/c1ccccc1O	?	2.91µM*	-21.0%	?	?	2.91µM*
CCn1cc(S(=O)(=O)c2ccc(OC)cc2)c(=O)c2cc(F)c(N3CCC(C)CC3)cc21	?	25.9µM*	-17.7%	·	·	?
COc1ccc(-c2cc3nc(C)n(N)c(=O)c3s2)cc1	30.8%	5.8µM*	2.82µM*	·	i	5.8µM*
COc1ccc(Cc2nnc(NCCO)[nH]c2=O)cc1OC	-3.2%	8.2µM*	4.5%	-12.8%	i	16.4µM*
COC(=O)/C(C#N)=C1/SC=C(C)N1c1ccccc1	-2.0%	-11.6%	11.1%	-6.3%	i	-7.0%
